Experimental data published in the supplement of paper PMC10681739.

target: T1, ETS1 (UniProt P14921); assay: ETS1 binding intensity (PBM fluorescence), ETS1 alone (arbitrary fluorescence units); higher = stronger binding; details: ETS1 concentration 1 nM; RUNX1 concentration 0 nM
T1 sequence: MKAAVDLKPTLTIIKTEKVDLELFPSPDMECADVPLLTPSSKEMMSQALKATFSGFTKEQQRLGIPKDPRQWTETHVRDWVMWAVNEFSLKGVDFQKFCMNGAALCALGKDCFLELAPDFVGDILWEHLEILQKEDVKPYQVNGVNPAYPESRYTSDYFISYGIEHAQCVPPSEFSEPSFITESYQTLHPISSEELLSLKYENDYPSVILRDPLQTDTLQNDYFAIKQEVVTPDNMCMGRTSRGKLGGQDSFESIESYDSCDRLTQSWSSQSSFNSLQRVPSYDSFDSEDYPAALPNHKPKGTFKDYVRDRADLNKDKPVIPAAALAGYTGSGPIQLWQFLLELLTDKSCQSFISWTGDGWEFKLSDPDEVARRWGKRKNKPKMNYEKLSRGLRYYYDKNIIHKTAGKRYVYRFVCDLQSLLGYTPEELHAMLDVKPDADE

Q: For AGCTCCAGGAAGAGGGCCTGAAAACCAAACGGGGGA, which ETS1 binding intensity is on record?
A: 408

Q: For TCTGAGAATGCAGGATATGTGTGTGGTCTCTAGTCA, which ETS1 binding intensity is on record?
A: 1240

Q: For TGGCTGTTCAGCCTTCCGCTTGTGGCTCCACCCCCG, which ETS1 binding intensity is on record?
A: 594

Q: For TTTCCTACAGAAGGATGTGGTTGGTGGGTTTGGTTT, which ETS1 binding intensity is on record?
A: 619

Q: With GTGCAGGCCGGAAGGAAAAGGGTTGTGGGGCTCATT as the sequence, how does the ETS1 binding intensity read?
A: 1180

Q: GGTTTTGGTAGGAAGGAAAGTGGTTTTCATAGGAAG was tested. Which ETS1 binding intensity did it give?
A: 588

Q: GCTAAAGGAAGCTCTGTACAGCTGTGGTAAGGTGGC was tested. Which ETS1 binding intensity did it give?
A: 552

Q: Which ETS1 binding intensity does the source give for TACTTAGAGGAAATGTGGCCTGTGGTCTTGTCTCAC here?
A: 617

Q: With TCCAGCCGGACGCGATGCCTGGAGGCTGCGGGCGCC as the sequence, how does the ETS1 binding intensity read?
A: 328

Q: TGGGAAGGGTGAGGAGGAAGCGGTGGCCTTGCTCTG was tested. Which ETS1 binding intensity did it give?
A: 604

Q: For GCTTTTCCGCTCCCAGAGTGCCCCGCCCACAGTTCA, which ETS1 binding intensity is on record?
A: 477

Q: With GCTATCCCCGCCCCTTCCTGTGGGCTGGCGCCCGAT as the sequence, how does the ETS1 binding intensity read?
A: 482

Q: With TGCCCAGTACTTCCTCTTGTGGGGGAGCACAACTTG as the sequence, how does the ETS1 binding intensity read?
A: 569

Q: How did the ETS1 binding intensity turn out when AGGGCGCCGCTTCCGGGAGCCCGCAAGCGGCCTCCG was run?
A: 606

Q: TTCTCTGATTTTCCTTCCGCTCCCACAGCCTCTCCC was tested. Which ETS1 binding intensity did it give?
A: 697

Q: CAGGGAAGTTCGAACTGGGCGGGGCCCACCGCAGTT was tested. Which ETS1 binding intensity did it give?
A: 336

Q: For TTTACGGGATGTAGGCGGCGGCGGCGGTAGTGGTAG, which ETS1 binding intensity is on record?
A: 701

Q: AATATAGGAAGTGTCAGCTAGGGAACTCAACCACAA was tested. Which ETS1 binding intensity did it give?
A: 496

Q: How did the ETS1 binding intensity turn out when GGGAGGGCGGAAGGCGGCTCTGCGGCAGCAAGCCCC was run?
A: 476

Q: For CAGATTTCCGGCTTCTGAGGAGCTGCCCTACCACAG, which ETS1 binding intensity is on record?
A: 530

Q: For CTGAGGCGCGCCGGAAGGGCTAGCGGTCCCAGCATA, which ETS1 binding intensity is on record?
A: 1280

Q: With AGGAGTGACGAGGCGGACGTGCGGGGGCGGGGGTGT as the sequence, how does the ETS1 binding intensity read?
A: 461

Q: With GCCACGCAGTTCCCTTCCTGCGGCGTCCTCCACACC as the sequence, how does the ETS1 binding intensity read?
A: 561

Q: Which ETS1 binding intensity does the source give for CCTCCCGGCTTCCGTTCCTTGACCACCTCCTTCTCG here?
A: 560

Q: For CAGCTAGAGGAAGCGCTTCGCCCGCGAACCACAGGG, which ETS1 binding intensity is on record?
A: 375

Q: TGGAATTGAAAGGAAGCTGGCGCCACCGCAGAGGAC was tested. Which ETS1 binding intensity did it give?
A: 658

Q: With GAGATAGTCTGGAGGGGAAGTGGTTATAAGTGATAA as the sequence, how does the ETS1 binding intensity read?
A: 797

Q: Which ETS1 binding intensity does the source give for TTCATCTACTTCCCGCCACACCCACAGAGAAGCCCA here?
A: 469

Q: AATGTAGGAAATTCCACTGCATAATTTGTGGTAGTG was tested. Which ETS1 binding intensity did it give?
A: 478

Q: GAAACCTCACTCTGAGGATGTGGGTTCTGCCTTCTT was tested. Which ETS1 binding intensity did it give?
A: 522

Q: For CCGAGCCGGCCTCTTCCGCCGCAAGTCCCTCCCCAA, which ETS1 binding intensity is on record?
A: 548

Q: TGCACTCCACTTCCCCTCGCCCGCAGTGAGCAGTCA was tested. Which ETS1 binding intensity did it give?
A: 426

Q: Which ETS1 binding intensity does the source give for GATTAAGAGGAAGTGTGTGTGATTATTACCGCTGGA here?
A: 1310

Q: Which ETS1 binding intensity does the source give for AAGCCCTAGAGGAAATTAGTACGTAACCACCTTCTG here?
A: 540

Q: Which ETS1 binding intensity does the source give for GTGCGGCGGGAAACGCGTTCCCCGGCAACCGCGCCC here?
A: 401

Q: How did the ETS1 binding intensity turn out when GCTATCGAGCTTCCTGCAGCGGTGGCCACCCGAGCA was run?
A: 482

Q: Which ETS1 binding intensity does the source give for CATCAAAAACAGAGGAAGCCACAGCAAATTGCTGCC here?
A: 523

Q: How did the ETS1 binding intensity turn out when CCTGTCTGCTTCCGCCCGGCTTCGGCCCACAGTCAA was run?
A: 511

Q: With CCCCGTTACGCCCATCCGGCTCCCGCATAGGGCGTC as the sequence, how does the ETS1 binding intensity read?
A: 442

Q: CAGCCCTAGCGAGTTTCCTGCGGGGAAGGGCATTCC was tested. Which ETS1 binding intensity did it give?
A: 537

target: T1, ETS1; assay: ETS1 binding intensity (PBM fluorescence) in presence of RUNX1, normalised to ETS1-only experiment (arbitrary fluorescence units); higher = stronger binding; details: ETS1 concentration 1 nM; RUNX1 concentration 25 nM

Q: For AGCTCCAGGAAGAGGGCCTGAAAACCAAACGGGGGA, which ETS1 binding intensity is on record?
A: 474

Q: With TCTGAGAATGCAGGATATGTGTGTGGTCTCTAGTCA as the sequence, how does the ETS1 binding intensity read?
A: 1510

Q: TGGCTGTTCAGCCTTCCGCTTGTGGCTCCACCCCCG was tested. Which ETS1 binding intensity did it give?
A: 493

Q: Which ETS1 binding intensity does the source give for TTTCCTACAGAAGGATGTGGTTGGTGGGTTTGGTTT here?
A: 3210

Q: How did the ETS1 binding intensity turn out when GTGCAGGCCGGAAGGAAAAGGGTTGTGGGGCTCATT was run?
A: 1420

Q: GGTTTTGGTAGGAAGGAAAGTGGTTTTCATAGGAAG was tested. Which ETS1 binding intensity did it give?
A: 598

Q: For GCTAAAGGAAGCTCTGTACAGCTGTGGTAAGGTGGC, which ETS1 binding intensity is on record?
A: 792

Q: How did the ETS1 binding intensity turn out when TACTTAGAGGAAATGTGGCCTGTGGTCTTGTCTCAC was run?
A: 977

Q: With TCCAGCCGGACGCGATGCCTGGAGGCTGCGGGCGCC as the sequence, how does the ETS1 binding intensity read?
A: 597

Q: How did the ETS1 binding intensity turn out when TGGGAAGGGTGAGGAGGAAGCGGTGGCCTTGCTCTG was run?
A: 604

Q: How did the ETS1 binding intensity turn out when GCTTTTCCGCTCCCAGAGTGCCCCGCCCACAGTTCA was run?
A: 426

Q: For GCTATCCCCGCCCCTTCCTGTGGGCTGGCGCCCGAT, which ETS1 binding intensity is on record?
A: 489

Q: Which ETS1 binding intensity does the source give for TGCCCAGTACTTCCTCTTGTGGGGGAGCACAACTTG here?
A: 424

Q: How did the ETS1 binding intensity turn out when AGGGCGCCGCTTCCGGGAGCCCGCAAGCGGCCTCCG was run?
A: 715

Q: For TTCTCTGATTTTCCTTCCGCTCCCACAGCCTCTCCC, which ETS1 binding intensity is on record?
A: 612

Q: CAGGGAAGTTCGAACTGGGCGGGGCCCACCGCAGTT was tested. Which ETS1 binding intensity did it give?
A: 488

Q: With TTTACGGGATGTAGGCGGCGGCGGCGGTAGTGGTAG as the sequence, how does the ETS1 binding intensity read?
A: 771

Q: Which ETS1 binding intensity does the source give for AATATAGGAAGTGTCAGCTAGGGAACTCAACCACAA here?
A: 382

Q: Which ETS1 binding intensity does the source give for GGGAGGGCGGAAGGCGGCTCTGCGGCAGCAAGCCCC here?
A: 341

Q: CAGATTTCCGGCTTCTGAGGAGCTGCCCTACCACAG was tested. Which ETS1 binding intensity did it give?
A: 398

Q: How did the ETS1 binding intensity turn out when CTGAGGCGCGCCGGAAGGGCTAGCGGTCCCAGCATA was run?
A: 1430

Q: How did the ETS1 binding intensity turn out when AGGAGTGACGAGGCGGACGTGCGGGGGCGGGGGTGT was run?
A: 458

Q: How did the ETS1 binding intensity turn out when GCCACGCAGTTCCCTTCCTGCGGCGTCCTCCACACC was run?
A: 421

Q: Which ETS1 binding intensity does the source give for CCTCCCGGCTTCCGTTCCTTGACCACCTCCTTCTCG here?
A: 501

Q: For CAGCTAGAGGAAGCGCTTCGCCCGCGAACCACAGGG, which ETS1 binding intensity is on record?
A: 705

Q: TGGAATTGAAAGGAAGCTGGCGCCACCGCAGAGGAC was tested. Which ETS1 binding intensity did it give?
A: 2830

Q: GAGATAGTCTGGAGGGGAAGTGGTTATAAGTGATAA was tested. Which ETS1 binding intensity did it give?
A: 1290

Q: Which ETS1 binding intensity does the source give for TTCATCTACTTCCCGCCACACCCACAGAGAAGCCCA here?
A: 377

Q: How did the ETS1 binding intensity turn out when AATGTAGGAAATTCCACTGCATAATTTGTGGTAGTG was run?
A: 539

Q: With GAAACCTCACTCTGAGGATGTGGGTTCTGCCTTCTT as the sequence, how does the ETS1 binding intensity read?
A: 1710

Q: For CCGAGCCGGCCTCTTCCGCCGCAAGTCCCTCCCCAA, which ETS1 binding intensity is on record?
A: 428

Q: With TGCACTCCACTTCCCCTCGCCCGCAGTGAGCAGTCA as the sequence, how does the ETS1 binding intensity read?
A: 450

Q: With GATTAAGAGGAAGTGTGTGTGATTATTACCGCTGGA as the sequence, how does the ETS1 binding intensity read?
A: 1540

Q: Which ETS1 binding intensity does the source give for AAGCCCTAGAGGAAATTAGTACGTAACCACCTTCTG here?
A: 844

Q: GTGCGGCGGGAAACGCGTTCCCCGGCAACCGCGCCC was tested. Which ETS1 binding intensity did it give?
A: 479

Q: Which ETS1 binding intensity does the source give for GCTATCGAGCTTCCTGCAGCGGTGGCCACCCGAGCA here?
A: 418

Q: With CATCAAAAACAGAGGAAGCCACAGCAAATTGCTGCC as the sequence, how does the ETS1 binding intensity read?
A: 418

Q: Which ETS1 binding intensity does the source give for CCTGTCTGCTTCCGCCCGGCTTCGGCCCACAGTCAA here?
A: 441

Q: For CCCCGTTACGCCCATCCGGCTCCCGCATAGGGCGTC, which ETS1 binding intensity is on record?
A: 402

Q: For CAGCCCTAGCGAGTTTCCTGCGGGGAAGGGCATTCC, which ETS1 binding intensity is on record?
A: 480
